ST2 inh – inhibitors of human ST2 (IL1RL1) binding to IL-33, primary screen, biochemical, AlphaLISA | AlphaLISA ST2-Fc/biotin-IL-33 interaction, 1 h | inhibition, % for hits at 17 µM | actives 2.3% (n = 78,000); in the data active means inhibition above about 30%
Target sequence (Q01638 whole entry, looked up): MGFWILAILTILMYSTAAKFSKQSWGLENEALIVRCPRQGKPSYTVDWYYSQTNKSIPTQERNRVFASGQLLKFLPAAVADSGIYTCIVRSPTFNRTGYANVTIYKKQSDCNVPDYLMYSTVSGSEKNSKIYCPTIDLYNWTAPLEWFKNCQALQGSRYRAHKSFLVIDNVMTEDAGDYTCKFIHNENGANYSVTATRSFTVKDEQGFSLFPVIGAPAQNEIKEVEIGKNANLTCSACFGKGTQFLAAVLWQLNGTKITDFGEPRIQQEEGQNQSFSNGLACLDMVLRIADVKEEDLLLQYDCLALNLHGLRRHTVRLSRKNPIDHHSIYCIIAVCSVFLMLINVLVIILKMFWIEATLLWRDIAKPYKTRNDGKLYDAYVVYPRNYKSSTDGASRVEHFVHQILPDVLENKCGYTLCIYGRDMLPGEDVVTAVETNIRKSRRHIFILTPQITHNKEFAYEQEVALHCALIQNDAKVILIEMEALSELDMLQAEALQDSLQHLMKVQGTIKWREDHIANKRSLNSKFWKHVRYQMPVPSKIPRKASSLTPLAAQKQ
Numbers without * were called inactive; i = inactive. This is one part of a sample in which hits are shown more often than they occur.

SMILES | ST2 inh
COc1ccc(/C=C2\SC(c3ccc(C)cc3)=NC2=O)cc1OC | 30%*
O=C(Nc1ccccc1O)c1ccc(S(=O)(=O)c2ccc(Cl)cc2)cc1 | i
CC(=O)Nc1ccc(S(=O)(=O)Nc2cccc(Cl)c2C)cc1 | i
Cc1ccc(N2CN=c3s/c(=C\c4ccco4)c(=O)n3C2)cc1 | 34%*
O=C(CN1C(=O)C2CCCCN2C(=O)c2ccccc21)NCc1ccc2c(c1)OCO2 (stereo unspecified) | i
C=CCc1cccc(C=Nc2ccc(Br)cc2)c1O | 39%*
CC1=C(C(=O)Nc2ccccn2)C(c2ccccc2C)C2=C(CCCC2=O)N1 (stereo unspecified) | i
O=C1CC2(CCCCC2)Oc2ccc(O)cc21 | i
CC1CC(=O)N(CC(=O)NCc2ccco2)c2ccccc2S1 (stereo unspecified) | i
COc1ccc(CC(=O)Nc2ccc(C)c([N+](=O)[O-])c2)cc1 | i
CCCCS(=N)(=O)CCC(N)C(=O)O (stereo unspecified) | i
Cc1nnc(-c2cccc(NC(=O)C3CCCCN3C(=O)c3cccs3)c2)s1 (stereo unspecified) | i
COc1cc(OC)cc(C(=O)OCCN=C2NS(=O)(=O)c3ccccc32)c1 | i
O=c1/c(=C/c2ccncc2)sc2n1CN(c1ccc3c(c1)OCO3)CN=2 | i
COc1ccccc1NC(=O)CN(C)S(=O)(=O)c1ccccc1 | i
CCCN(Cc1ccc(OC)cc1)C(=O)c1sc(C)nc1CC | i
Cc1cc(NC(=O)c2ccc(Cl)cc2)nc2c1c(=O)oc1ccccc12 | i
N#C/C(=C/c1cccnc1)c1nnc2n1CCCCC2 | i
O=C(N[C@H]1CCN2C(=O)c3ccccc3NC(=O)[C@H]12)C1CCCC1 | i
CCn1cc(S(=O)(=O)CC(=O)NC2CCCCC2)c2ccccc21 | i
COc1cc(C)c(C)cc1S(=O)(=O)N1CCN(c2ccccc2)CC1 | i
COc1cc(/C=c2\sc3nc(=O)c(C)nn3c2=O)ccc1OCCC(C)C | i
CCOc1cccc2c1OC1(C)CC2NC(=O)N1c1ccc(C)cc1 (stereo unspecified) | i
C=CCNC(=O)N[C@H]1[C@H](O)[C@@H](N2CCN(c3ccccc3OC)CC2)[C@@H]2OC[C@H]1O2 | i
COc1ccc(-c2noc(CCC(=O)Nc3ccc(Cl)cn3)n2)cc1 | i
SMILES | ST2 inh
CN(CCc1ccccn1)[C@H]1[C@@H]2OC[C@@H](O2)[C@@H](NCc2ccccc2)[C@@H]1O | i
CN(C)c1ccc(CN2CCc3ccccc3C2)cc1 | 31%*
COC(=O)c1sc2ccccc2c1NC(=O)c1c(OC)cccc1OC | i
CCOc1ccc(S(=O)(=O)Nc2ccccc2CC)c2cccnc12 | i
NC(=O)Cc1c[nH]c2cccc(O)c12 | 101%*
COc1ccc(CNC(=O)C[C@@H]2O[C@H](CNC(=O)C3CC3)[C@@H](O)[C@H]2O)cc1 | i
COc1ccc(OCc2ccc(F)cc2)c(/C=C2\C(=O)NN(c3ccccc3)C2=O)c1 | i
Cc1cc(C)cc(Oc2coc3cc(OC(=O)C(C)C)ccc3c2=O)c1 | i
CCN(CC)/C(=C\C(=O)c1ccc([N+](=O)[O-])cc1)c1ccccc1 | 31%*
Cc1ccc(-c2ccc(C=C3C(=O)OC(C)(C(C)(C)C)OC3=O)o2)cc1[N+](=O)[O-] (stereo unspecified) | i
CCOC(=O)C1=NN(c2ccc(Cl)cc2)C2C(=O)N(c3ccc(C)cc3)C(=O)C12 (stereo unspecified) | i
CC(CCc1ccccc1)NC(=O)CSc1nc(-c2ccc3c(c2)OCO3)nc2cc(=O)[nH]n12 (stereo unspecified) | i
Oc1oc(-c2ccc(Cl)cc2)nc1C=Nc1cc(Cl)ccc1Cl | i
CCOc1ccc2nc(N3CCCC(C(=O)N4CCC(C(=O)N5CCOCC5)CC4)C3)nc(C)c2c1 (stereo unspecified) | i
O=[N+]([O-])c1ccc(Nc2c[nH]c3ccccc23)cc1 | 42%*
CN(C)c1ccc(NC(=O)CCC2CCCCC2)cc1 | 67%*
NCCCCC(=O)O | i
Cc1nc2ccccc2c2c1C(=O)N(Cc1cccnc1)C2=O | i
COC(=O)C1=C(C)Nc2nnnn2C1c1cccc(Br)c1 (stereo unspecified) | i
COc1cccc(OCCOc2ccc(/C=C3/C(=O)N(c4ccccc4)N=C3C)cc2OC)c1 | 43%*
CC1CCCC(NC(=O)c2cc3c(=O)oc4ccccc4c3s2)C1C (stereo unspecified) | i
COc1cc(CN2CCCCC2CO)c([N+](=O)[O-])cc1OC (stereo unspecified) | i
COc1cc(C(=O)Nc2nc(-c3ccc4c(c3)OCO4)cs2)cc(OC)c1OC | i

From PubChem BioAssay
